ChEMBL document CHEMBL3988442, “University of Dundee, Small-Polar-MMV Screening Library” (2021)
Hit rate of the full screen: of about 85,000 compounds, about 440 (0.52%) showed an effect of 50% or more. This excerpt belongs to a sample that is enriched for strong results.

Experiment: In vitro enzyme assay to detect hydrolysis of chlorophenol red-beta-D-[…] directly proportional to the number of Toxoplasma stably expressing beta-galactosidase
Type: functional, organism-based, Toxoplasma gondii
Parameters: scale not given: in the data most compounds retested in dose-response had high values

Row | Compound | Percent Effect (50 µM) | Percent Effect (10 µM)
1 | CN(CC(=O)N1CCOCC1)Cc1cc(Br)cs1 | 6.245% | 
2 | CC(C)CC(NC(=O)c1ccc(Cl)cc1)C(N)=O (stereo not given) | 23.98% | 
3 | CCCNC(=O)N1CCN(CCC)CC1 | -47.68% | 
4 | C1Cc2nc(CCNc3nc(C4CC4)nc4c3CCNCC4)sc2C1 |  | 77.67%
5 | O=C(O)C(F)(F)F.O=C([C@H]1CN(Cc2ccc(F)cc2)C[C@H]2OCC[C@@H]12)N1CCCO1 |  | 0.4926%
6 | CC(=O)c1c[nH]c(C(=O)NCc2cccnc2)c1 | 0.2894% | 
7 | Cc1c(-c2cc(C(F)(F)F)nc(N3CCC(N)CC3)n2)cnn1C |  | 84.58%
8 | CC(C)(C)CCOc1cnccc1CN | 14.78% | 
9 | CCN(CCN(C)C)C(=O)c1cn(CCN)nn1 | 2.797% | 
10 | CCn1nc(C)c(NC(=O)c2cc(NC(=O)C3CC3)n(C)n2)c1C |  | 0.1763%
11 | NC(=O)CCC(=O)c1ccc2c(c1)OCCO2 | -23.48% | 
12 | Cc1cc(C)n(CC2CCCN2CCCS(C)(=O)=O)n1 (stereo not given) |  | 55.61%
13 | NC(=O)C1(O)CCN(Cc2nc(C3CCCC3)no2)C1 (stereo not given) | -5.906% | 
14 | Cc1cc(C)n(CCC(=O)NCc2ccccn2)n1 | -3.878% | 
15 | CN(Cc1ccccc1)C1(CN)CCC1 | -8.467% | 
16 | OC1CCCN(CCOc2ccccc2)C1 (stereo not given) | 1.087% | 
17 | CC(C)NC(=O)C1CN(C(=O)NCc2ccccc2)CC12CCOCC2 (stereo not given) |  | -9.471%
18 | Cc1cc(=O)cc(C(=O)NCCCc2ccncc2)o1 | 15.6% | 
19 | CNC(=O)c1cccc(NCc2nc(C)cs2)n1 | -1.003% | 
20 | CC(C)(C)C(=O)CCN1CCCCC1 | 28.4% | 

Row | Compound | Percent Effect (50 µM) | Percent Effect (10 µM)
21 | O=C(c1ccc(COc2ccccc2Cl)o1)N1N=CCC1(O)C(F)(F)F (stereo not given) |  | 45.92%
22 | NCC(c1ccc(Cl)cc1)N1CCc2sccc2C1 (stereo not given) |  | 32.54%
23 | Nc1ncccc1CN1CCN(C2CCOCC2)CC1 | 4.597% | 
24 | Cc1cc(C(=O)N(C)Cc2cccs2)nc(N2CCCCC2)n1 |  | 73.87%
25 | CC(C)(CO)NCC(O)c1cccc(Cl)c1 (stereo not given) | 48.83% | 
26 | Cc1nn(CCO)c(NC(C)c2nccs2)c1C (stereo not given) | -2.968% | 
27 | Cn1cccc1C(=O)N1C[C@@H](OCc2ccncc2)[C@@H]2OCCC[C@@H]21.O=C(O)C(F)(F)F |  | 96.07%
28 | COCCNc1nnc(-c2ccccn2)s1 |  | 14.66%
29 | COCCc1noc(C2CCN(CC(N)=O)CC2)n1 | 1.681% | 
30 | COc1ccccc1C1(CNc2snc(Cl)c2C#N)CCCC1 |  | 2.513%
31 | Cc1c(S(=O)(=O)NC2CC2)cc2c(C)cc(=O)n3c2c1CCC3 |  | 69.29%
32 | CCN(Cc1cccc(F)c1)C1CCS(=O)(=O)C1 (stereo not given) | -4.951% | 
33 | CC(C)=CCN1CCN(CCO)CC1CCO (stereo not given) | 22.16% | 
34 | CNc1ncc2c(n1)CN(CCc1ccc(F)cc1)C2=O |  | -13.73%
35 | Cc1cc(F)cc(NC(=O)NC[C@@H]2CCCN2)c1 | 21.68% | 
36 | COCCC(C)Nc1c[nH]nc1-c1ccccn1 (stereo not given) | 4.849% | 
37 | CC(Cc1ccco1)NS(=O)(=O)N1CCOCC1 (stereo not given) | 99.87% | 
38 | N[C@@H]1CCC[C@@H](Oc2ccc(F)cc2Oc2cccc(F)c2)[C@@H]1O |  | 2.748%
39 | CC(C)n1ccc(CN2C(=O)CC(C)(C)C2=O)n1 | 66.84% | 
40 | CN1CCN(C)C2(CCN(C(=O)C(C)(C)O)CC2)C1 | 7.866% | 

Row | Compound | Percent Effect (50 µM) | Percent Effect (10 µM)
41 | CCN(Cc1nonc1C)C(=O)c1ccc(Br)o1 |  | -1.469%
42 | Cc1cn(-c2ccc(C#N)cc2)nc1N | -9.418% | 
43 | COc1ccc(NC(=O)c2cncc(C)c2)cc1CO | -7.73% | 
44 | COc1ccc(N2Cc3nc(N4CCCC4)ncc3C2=O)cc1Cl |  | -14.31%
45 | CCCOc1ccc(Cl)cc1CNc1ncnc2oc(C)nc12 |  | 57.15%
46 | Cc1cc(CN(C)C(=O)c2cnn(C)c2C)no1 | -0.6579% | 
47 | CCC(=O)N(c1ccc(Cl)cc1)C1C=CS(=O)(=O)C1 (stereo not given) | -0.8656% | 
48 | CC(=O)Nc1ncc(S(=O)(=O)Nc2ccccc2)s1 |  | 62.69%
49 | O=C(C(O)c1ccccc1)N(CCO)Cc1ccsc1 (stereo not given) | 11.77% | 
50 | Nc1ccnn1Cc1ccccn1 | -24.54% | 
51 | CC(C)NC(=O)NCCn1cnc(C2CCCC2)cc1=O |  | 7.593%
52 | CC(C)COCCC(=O)Nc1nccs1 | 97.25% | 
53 | C1CC(C2CCOC2)CCN1 (stereo not given) | 0.8119% | 
54 | Cc1ccc(F)c(S(=O)(=O)NC[C@@H]2CCNC[C@H]2O)c1 | 0.2013% | 
55 | CN(C1CCCCC1)S(=O)(=O)N1CCNCC1 | 5.411% | 
56 | Cc1ccc(C(=O)COC(=O)c2cccnc2N)cc1 | -8.374% | 
57 | Cn1nc2c(cc1=O)CN(c1nc3ccccc3s1)CC2 |  | -0.5196%
58 | Cc1nn(C)c2c(N3CCN(C)CC3)nc(C3CC3)nc12 |  | 7.951%
59 | CC(NC(=O)NCCN1CCCCCC1=O)c1nncn1C (stereo not given) |  | 3.231%
60 | CC(O)c1cccc(Nc2nc(NCCO)c3ccccc3n2)c1 (stereo not given) |  | 12.45%
